Results filed as inconclusive are left out. Active and inactive are the calls of the source. Calls come from the whole dose curve; as a rule, active = well fitted activation curve with a large enough effect; inconclusive = small, poorly fitted or top-dose-only effect, or effect the other way; inactive = flat fitted curve, though single readings scatter.
Test: Cellular Toxicity (caspase-3) NIH 3T3 (AID 666);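 note: caspase signal read after 16 h compound exposure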
Details: NIH 3T3 caspase-3 activation, apoptosis/toxicity, 0% DMSO, 100% is 100 µM tamoxifen; series mostly up to 92.2 µM
Description: NIH Chemical Genomics Center [NCGC]
NIH Molecular Libraries Screening Centers Network [MLSCN]
National Institutes of Environmental Health Sciences [NIEHS]
National Toxicology Program [NTP]
We have developed a 1536-well cell-based assay for quantitative high throughput screening (qHTS) against a number of cell lines to determine in vitro caspase 3/7 of small molecules. This particular assay uses the NIH 3T3 cell line which is derived from mouse fibroblasts.
NCGC Assay Protocol Summary:
The Caspase-Glo 3/7 assay (Promega) is a homogeneous method to measure caspase-3 and caspase-7 activities in cultured cells. The quantitation of caspase 3/7 activity is based on the cleavage of a peptide-aminoluciferin substrate. After caspase cleaves the substrate the free aminoluciferin is liberated and serves as the substrate of luciferase, which generates the light. The luminescent signal is proportional to amount of caspase 3/7 activity present.
Using the Caspase-Glo 3/7 assay, the amount of caspase 3/7 activity was measured in the NIH 3T3 cell line with complete culture medium following compound treatment for 16 hours. The assay was performed in opaque white 1536-well plates. In the screen, tamoxifen and doxorubicin were used as positive controls. Library compounds were measured for their ability to cause the activation of caspase 3/7 in the cell line, as reflected by an increase in luminescence signal, in a concentration-dependent manner. Data were normalized to the controls for basal activity (DMSO only) and 100% stimulation (100 uM tamoxifen). AC50 values were determined from concentration-response data modeled with the standard Hill equation.
qHTS protocol for caspase 3/7 assay in NIH 3T3 cells
[Step] [Parameter] [Value] [Description]
1. Reagent; 5 uL; 1000 NIH 3T3 cells/well
2. Time; 5 hr; 37 °C incubation
4. Controls; 23 nL; Tamoxifen 0.23 uM to 100 uM & Doxorubicin 7.0 pM to 100 uM
5. Time; 16 hr; 37 °C incubation
6. Reagent; 5 uL; Caspase-Glo 3/7 reagent
7. Time; 20 min; Room Temperature
8. Detection; Luminescence; Viewlux plate reader
Keywords: caspase 3/7, apoptosis, NIH 3T3 cell line, luminescence, NTPHTS, NTPHTS_NCGC, NIEHS, EPA, DSSTox, MLSMR, MLSCN, NIH Roadmap, qHTS, NCGC

Row | SMILES | outcome
1 | O=Cc1ccc(CO)o1 | inactive
2 | COc1ccc(OC)cc1 | inactive
3 | O=C1NC(=O)c2cc([N+](=O)[O-])ccc21 | inactive
4 | C=Cc1ccccn1 | inactive
5 | Cc1ccc2cccnc2c1 | inactive
6 | CCC(C)(C)OC | inactive
7 | CC/C(C)=N/O | inactive
8 | O=C(Cl)c1ccccc1[N+](=O)[O-] | inactive
9 | O=C(O)CN(CC(=O)O)CC(=O)O | inactive
10 | CC(=C/C=C/C(C)=C/C=C/C=C(C)/C=C/C=C(C)/C=C/C(=O)O)/C=C/C(=O)O | inactive
11 | CCCCCCCCCCCCOCC1CO1 (stereo not given) | inactive
12 | CC(C)CCOC(=O)/C=C/c1ccccc1 | inactive
13 | CC(=O)CC(C)C | inactive
14 | Cc1ccc2ncccc2c1 | inactive
15 | Cc1cc(C2(c3cc(C)c(O)cc3C)OS(=O)(=O)c3ccccc32)c(C)cc1O | inactive
16 | OC/C(Br)=C(\Br)CO | inactive
17 | CCCCC(CC)CO (stereo not given) | inactive
18 | CCCC=O | inactive
19 | O=C1C=CCCC1 | inactive
20 | c1ccc2n[nH]nc2c1 | inactive

Row | SMILES | outcome
21 | CC(C)N(C)C | inactive
22 | Cc1ccc(C)cc1 | inactive
23 | COc1ccc(N)c(OC)c1 | inactive
24 | CCN(Cc1ccccc1)c1ccccc1 | inactive
25 | CCNS(=O)(=O)c1ccc(C)cc1 | inactive
26 | CCCCCO | inactive
27 | CCC(=O)/C=C/C1C(C)=CCCC1(C)C (stereo not given) | inactive
28 | Cc1ccc(C)c([N+](=O)[O-])c1 | inactive
29 | C[C@@H]1CC2(OC[C@]3(C)O[C@H]23)O[C@H]2C[C@@]3(C)[C@@H]4CC[C@H]5C(C)(C)C(O[C@@H]6OC[C@@H](O)[C@H](O)[C@H]6O)CC[C@@]56C[C@@]46CC[C@]3(C)[C@@H]12 (stereo not given in full) | inactive
30 | CC(C)(c1cc(Br)c(OCC(Br)CBr)c(Br)c1)c1cc(Br)c(OCC(Br)CBr)c(Br)c1 (stereo not given) | inactive
31 | O=[N+]([O-])c1cccc(Cl)c1 | inactive
32 | Cc1cccc(C(=O)O)c1[N+](=O)[O-] | inactive
33 | NC=O | inactive
34 | O=CNc1ccccc1 | inactive
35 | CCCCCNCCCCC | inactive
36 | c1ccc2c(c1)Oc1ccccc1S2 | inactive
37 | O=Cc1ccc(C(=O)O)cc1 | inactive
38 | Cc1cccc2cccnc12 | inactive
39 | C[C@@H]1CC2(OC3C[C@@]4(C)C5=CC[C@H]6C(C)(C)C(O[C@@H]7OC[C@@H](O)[C@H](O)[C@H]7O)CC[C@@]67C[C@@]57CC[C@]4(C)C31)OC(O)C1(C)OC21 (stereo not given in full) | inactive
40 | Cc1cc(C)cc([N+](=O)[O-])c1 | inactive

Source: PubChem BioAssay (NCATS)
